Measurements: PubChem BioAssay (NCATS)
Records with an inconclusive call do not appear. Calls of active or inactive are those of the source. Unless noted, calls follow the shape of the full dose curve.

Legend:
[1] = qHTS for Inhibitors of the Functional Ribonucleoprotein Complex (vRNP) of Lassa (LASV) Arenavirus: LASV Primary Screen - GLuc reporter signal (AID 1347082; calls by dose curve; tested in HEK293 reporter line; also: nearly all actives have a fitted effect of over 60% in size)
[2] = qHTS for Inhibitors of the Functional Ribonucleoprotein Complex (vRNP) of Lassa (LASV) Arenavirus: Viability assay - alamar blue signal for LASV Primary Screen (AID 1347083; calls by dose curve; tested in HEK293 reporter line; also: nearly all actives have a fitted effect of over 80% in size)
[3] = qHTS for Inhibitors of the Functional Ribonucleoprotein Complex (vRNP) of Lymphocytic Choriomeningitis Arenaviruses (LCMV): Viability assay - alamar blue signal for LCMV Primary Screen (AID 1347085; calls by dose curve; tested in HEK293 reporter line; also: nearly all actives have a fitted effect of over 80% in size)
[4] = biological target: Nucleoprotein (Lymphocytic choriomeningitis virus (strain Armstrong)) (UniProt P09992); assay: qHTS for Inhibitors of the Functional Ribonucleoprotein Complex (vRNP) of Lymphocytic Choriomeningitis Arenaviruses (LCMV): LCMV Primary Screen - GLuc reporter signal (AID 1347086); also: nearly all actives have a fitted effect of over 70% in size
Chain of Nucleoprotein (Lymphocytic choriomeningitis virus (strain Armstrong)) (P09992 whole entry, looked up): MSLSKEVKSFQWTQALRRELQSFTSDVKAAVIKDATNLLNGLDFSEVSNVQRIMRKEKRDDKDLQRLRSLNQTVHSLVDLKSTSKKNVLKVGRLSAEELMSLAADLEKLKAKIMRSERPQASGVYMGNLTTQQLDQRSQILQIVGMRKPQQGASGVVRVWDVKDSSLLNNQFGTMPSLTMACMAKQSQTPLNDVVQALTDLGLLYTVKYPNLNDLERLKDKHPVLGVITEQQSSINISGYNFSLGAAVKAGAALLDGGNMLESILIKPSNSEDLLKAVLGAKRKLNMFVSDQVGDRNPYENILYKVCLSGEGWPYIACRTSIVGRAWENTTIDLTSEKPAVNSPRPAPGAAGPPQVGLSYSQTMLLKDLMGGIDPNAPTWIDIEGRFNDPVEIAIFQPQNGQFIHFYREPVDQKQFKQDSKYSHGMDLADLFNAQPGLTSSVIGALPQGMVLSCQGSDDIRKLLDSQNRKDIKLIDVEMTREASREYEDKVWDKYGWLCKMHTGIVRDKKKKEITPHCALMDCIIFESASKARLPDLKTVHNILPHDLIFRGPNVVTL

Measured: Potency
Also: series mostly up to about 57 µM.

O=C(O)c1ccc(OCCN2CCCCC2)cc1
inactive: [1] | [2] | [3] | [4]

CCOC(CN1CCN(CC(C)C(=O)c2ccccc2)CC1)c1ccccc1 (configuration not stated)
inactive: [1] | [2] | [3] | [4]

C#CC1(O)CC[C@H]2[C@@H]3CCC4=CCCC[C@@H]4[C@H]3CC[C@@]21C (some centres not stated)
inactive: [1] | [2] | [3] | [4]

COCCc1ccc(OCC(O)CNC(C)C)cc1 (configuration not stated)
inactive: [1] | [2] | [3] | [4]

Cc1ccc(/C=N/n2c(-c3ccccc3)csc2=S)cc1
inactive: [1] | [2] | [3] | [4]

CCCN(CCC)C(=O)C(CCC(=O)O)NC(=O)c1ccccc1 (configuration not stated)
inactive: [1] | [2] | [3] | [4]

Oc1cc(O)c2c(c1)O[C@H](c1ccc(O)c(O)c1)[C@H](O)C2
inactive: [1] | [2] | [3] | [4]

NCCc1cnc[nH]1
inactive: [1] | [2] | [3] | [4]

CCCc1ncc(C[n+]2ccccc2C)c(N)n1
inactive: [1] | [2] | [3] | [4]

CN(C)CCCO[C@@H]1[C@H]2OC(C)(C)O[C@H]2O[C@@H]1C(O)CO (some centres not stated)
inactive: [1] | [2] | [3] | [4]

Clc1ccc(C(Cn2ccnc2)OCc2ccc(Sc3ccccc3)cc2)c(Cl)c1 (configuration not stated)
inactive: [1] | [2] | [3] | [4]

Cc1c(-c2ccccc2)oc2c(C(=O)OCCN3CCCCC3)cccc2c1=O
inactive: [1] | [2] | [3] | [4]

CC1(C)CO[C@@H](CC(=O)O)CN1
inactive: [1] | [2] | [3] | [4]

CCCCC(=O)O[C@]1(C(=O)CO)CC[C@H]2[C@@H]3CCC4=CC(=O)CC[C@]4(C)[C@H]3[C@@H](O)C[C@@]21C
inactive: [1] | [2] | [3] | [4]

Cc1cccc(Nc2cc(Cl)nc(SCC(=O)O)n2)c1C
inactive: [1] | [2] | [3] | [4]

CCn1cc(C(=O)O)c(=O)c2cc(F)c(N3CCNCC3)nc21
inactive: [1] | [2] | [3] | [4]

Cc1c(Cn2ccnc2)c2ccccc2n1CCC(=O)O
inactive: [1] | [2] | [3] | [4]

CCCCC[C@H](O)C=C[C@H]1[C@H](O)CC(=O)[C@H]1CC=CCCCC(=O)O
inactive: [1] | [2] | [3] | [4]

CCCc1cc(C(N)=S)ccn1
inactive: [1] | [2] | [3] | [4]

CCCCOc1ccc(OCCCN2CCOCC2)cc1
inactive: [1] | [2] | [3] | [4]

CC(C)(C)C(=O)NCCCC(=O)O
inactive: [1] | [2] | [3] | [4]

NCC1CCC(C(=O)Oc2ccc(CCC(=O)O)cc2)CC1 (configuration not stated)
inactive: [1] | [2] | [3] | [4]

COc1cc2c(cc1OC)-c1cc(=Nc3c(C)cc(C)cc3C)n(C)c(=O)n1CC2
inactive: [1] | [2] | [3] | [4]

Cn1c(=O)c2c(ncn2CC2OCCO2)n(C)c1=O
inactive: [1] | [2] | [3] | [4]

C[C@H]1C[C@H]2[C@@H]3CCC4=CC(=O)C=C[C@]4(C)[C@H]3C(=O)C[C@]2(C)[C@@]1(O)C(=O)CO
inactive: [1] | [2] | [3] | [4]

O=C(CN1CCN(Cc2ccc3c(c2)OCO3)CC1)N1c2ccccc2Sc2ccccc21
inactive: [1] | [2] | [3] | [4]

Nc1c(CC(=O)O)cccc1C(=O)c1ccc(Br)cc1
inactive: [1] | [2] | [3] | [4]

CSc1ccc(/C=C2/C(C)=C(CC(=O)O)c3cc(F)ccc32)cc1
inactive: [1] | [2] | [3] | [4]

CNC(=O)Oc1ccc2c(c1)[C@]1(C)CCN(C)[C@@H]1N2C
inactive: [1] | [2] | [3] | [4]

CC(=O)N1CCN(c2ccc(O)cc2)CC1
inactive: [1] | [2] | [3] | [4]

Cc1ccc(C(=O)Nc2ccc(S(=O)(=O)O)c3cc(S(=O)(=O)O)cc(S(=O)(=O)O)c23)cc1NC(=O)c1cccc(NC(=O)Nc2cccc(C(=O)Nc3cc(C(=O)Nc4ccc(S(=O)(=O)O)c5cc(S(=O)(=O)O)cc(S(=O)(=O)O)c45)ccc3C)c2)c1
inactive: [1] | [2] | [3] | [4]

CN1CCCN=C1COC(=O)C(O)(c1ccccc1)C1CCCCC1 (configuration not stated)
inactive: [1] | [2] | [3] | [4]

O=C1NC(=O)[C@@]2(CCOc3ccc(F)cc32)N1
inactive: [1] | [2] | [3] | [4]
